For 40 molecules, outcome and AC50 results are on record in PubChem BioAssay (EPA / NIEHS).

SMILES strings stand for the structures. Active and inactive are the calls of the source. The calls were made as follows: active = hit-call score of the fitted dose curve at least 0.9, where 1 is the maximum; inactive = score below 0.9.

The experiment is described as follows: APR_HepG2_MicrotubuleCSK_24hr: Apredica 24-hour HepG2 Assay for Microtubule CSK Stabilty (AID 2282909). Conditions: HepG2 microtubule cytoskeleton imaging, actives raise or lower the signal. As for the experimental part: APR_HepG2_24hr is a cell-based, multiplexed-readout assay that uses HepG2, a human liver cell line, with measurements taken at 24 hours after chemical dosing in a 384-well plate.APR_HepG2_MicrotubuleCSK_24hr is one of 10 assay component(s) measured or calculated from the APR_HepG2_24hr assay. It is designed to make measurements of protein conformation, a form of conformation reporter, as detected with fluorescence intensity signals by HCS Fluorescent Imaging technology.Data from the assay component APR_HepG2_MicrotubuleCSK_24hr was analyzed into 1 assay endpoint. This assay endpoint, APR_HepG2_MicrotubuleCSK_24hr, was analyzed with bidirectional fitting relative to DMSO as the negative control and baseline of activity. Using a type of conformation reporter, measures of protein for gain or loss-of-signal activity can be used to understand the signaling at the cellular-level. Furthermore, this assay endpoint can be referred to as a primary readout, because this assay has produced multiple assay endpoints where this one serves a signaling function. To generalize the intended target to other relatable targets, this assay endpoint is annotated to the cell morphology intended target family, where the subfamily is cell conformation.
Cells were treated with dimethyl sulfoxide (DMSO) as a solvent control at a final concentration of 0.5% v/v or with compounds in DMSO with a resulting final DMSO concentration of 0.5% v/v. Compound treatment was done at concentrations of 0.39, 0.78, 1.56, 3.12, 6.24, 12.5, 25, 50, 100, and 200 uM in duplicate on each plate. Cells were treated with compounds for 1, 24, or 72 hr. Carbonyl […] m-chloro-phenylhydrazone (CCCP) and taxol were used as positive controls for mitochondrial function and cytoskeletal stability, respectively; DMSO served as the negative control for this experiment. Cells were fixed by the direct addition of 50 uL formaldehyde in Hank's Balanced Salt Solution (HBSS) to a final concentration of 3.7%. After incubation in the fixation medium for 30 min at room temperature (293-298 K), cells were rinsed twice with HBSS and treated with cell permeabilization buffer (16 uL of 0.5% Triton X-100) for 10 min at room temperature (293-298 K) before labeling. For mitochondrial membrane potential and mitochondrial measurements, pre-fixed cells were incubated with 50 uL of MitoTracker Red CMXRos (Invitrogen) at a concentration of 250 nM for 30 min before fixation. In the remaining cases, post-fixed cells were labeled by incubation with a multiplexed mixture of primary antibodies in HBSS for 60 min at room temperature (293-298 K) to detect immunoreactivity of c-Jun (1:500), phospho-histone H3 (1:100), phospho-histone H2A.x (1:200), p53 (1:400), alpha-tubulin (1:200) and Hoechst 33342 (2 ug/mL). Cells were labeled for multiplexed imaging on two separate plates: a) Hoechst 33342, MitoTracker Red, phospho-histone H3, and alpha-tubulin, and b) Hoechst 33342, phospho-histone H2A.x, and c-Jun. A final rinse with HBSS (50 uL) was performed before analysis. The primary and secondary antibodies for the proteins were phospho-histone H3 (rabbit anti-phospho-histone H3 and FITC-donkey anti-rabbit IgG), phospho-histone H2A.x (mouse anti-phospho-histone H2A.x and FITC-donkey anti-mouse IgG), c-Jun (rabbit anti-phospho-c-Jun and Cy3-donkey anti-rabbit IgG), p53 (sheep anti-p53 and Cy5-donkey anti-sheep IgG), alpha-tubulin (mouse anti-alpha-tubulin and Cy5-donkey anti-mouse IgG). These antibodies are available as the CellCiphr HepG2 assay kit (Millipore).Digital images of each well were captured using a Cellomics ArrayScan VTI (Thermo Scientific Cellomics) (0.8 NA objective, 0.63x optical coupler, and XF-93 filter set) at 20x magnification. The images were acquired using the autofocus feature of the ArrayScan instrument, which entails the following steps. First, the camera focuses on channel 1 (Hoechst 33342), where nuclei are identified. Second, a Z offset of 1 um is used for capturing mitochondria (MitoTracker Red). […]
Take `CCN(C(=O)c1cc(C)cc(OC[C@H](C)Nc2ccncc2)c1)C(C)C`: the outcome was inactive. As to `CCc1cc(SCc2sc(-c3ccc(C(F)(F)F)cc3)nc2CN2CCN(c3ccc(OC)cc3)CC2)ccc1OCC(=O)O`, the AC50 (as a rule, the midpoint of the concentration-response curve, whichever way the signal moves) is 48.5 µM (active).

As to `CC1(C)C(=O)N(Br)C(=O)N1Br`, the molecule was classed as inactive. On the same count and under the same terms, as for `CC(C)c1cccc(C(C)C)c1N1C(=O)c2ccc(O)cc2C1=O`, the entry is “inactive”; as for `CCCCCCCCCCCCc1ccccc1`, “inactive”; as for `CC(C)CCCCCCOC(=O)c1ccc(C(=O)OCCCCCCC(C)C)c(C(=O)OCCCCCCC(C)C)c1`, “inactive”. For `Cc1[nH]cnc1C[C@H]1CCc2c(C)c3ccccc3n2C1=O`, the result was inactive. With `CCOCCO`, the result was inactive.

For the molecule `CC(C)CCO`, the molecule was called inactive. On to `CC(C)CCCCCCCOC(=O)CCCCC(=O)OCCCCCCCC(C)C`, for which the call was inactive. Consider `Nc1nc2ncc(CNc3ccc(C(=O)N[C@@H](CCC(=O)O)C(=O)O)cc3)nc2c(=O)[nH]1`, for which the molecule was classed as inactive.

As for `CC(=O)OCCC(C)C`, the molecule was classed as inactive.

In the case of `CC(C)=CCC/C(C)=C\CO`, the molecule was classed as inactive. Regarding `CCOC(=O)CC(CC(=O)OCC)(OC(C)=O)C(=O)OCC`, the result was inactive. The same measure, in the same setting: as for `O=C(O)c1cccc(Oc2ccccc2)c1`, the entry is “inactive”; as for `O=C1OC(=O)C2C3C=CC(C3)C12` (stereo not given), “inactive”. Take `CNCc1ccc(NC(=O)c2c[nH]c3c2C(=O)CCC3)cc1`: the result was inactive. Same read-out and setting: as for `Nc1cccc(N)c1`, the entry is “inactive”; as for `NC(=O)NO`, “inactive”.

Regarding `CNS(=O)(=O)c1cc(C(=O)N2CCC(CCN3C4CCC3CC(n3c(C)nc5ccccc53)C4)(c3cccc(F)c3)CC2)c(Cl)cc1F` (stereo not given), the half-maximal activity concentration (AC50) was 52 µM (active). With `O=C(O)c1cccc(N(Cc2cccnc2)c2ccc(OC(F)F)c(OC(F)F)c2)c1`, the molecule was called inactive.

As to `CC/C(=C\C(=N/O)C(N)=O)C(C)[N+](=O)[O-]` (stereo not given), the call was inactive. For the molecule `CC1=CC(=O)CC(C)(C)C1`, the result was inactive. As to `COCCOc1cc2cc(C(=O)NC3CCN(C(C)C)CC3)n(CC(=O)Nc3ccc(Cl)cn3)c2cn1`, the molecule was called inactive. For `CC(C)CC(C)(O)C#CC(C)(O)CC(C)C` (stereo not given), the result was inactive. Turning to `O=C(O)CC(O)C(=O)O` (stereo not given), the call was inactive. In the case of `Cc1c(-c2cccnc2)c2ccccc2n1CCCCC(=O)O`, the call was inactive.

With `C1=CCCC=CCCC=CCC1`, the outcome was inactive. For the molecule `CCOCCOCCOCCO`, the outcome was inactive. With `Clc1nc(Cl)c(Cl)c(Cl)c1Cl`, the result was inactive. In the case of `O=P(OC(CCl)CCl)(OC(CCl)CCl)OC(CCl)CCl`, the result was inactive. Same read-out and setting: as for `O=C(NS(=O)(=O)/C=C/c1ccccc1)c1ccc(F)cc1Cl`, the entry is “inactive”; as for `CCCCCCCCCCCCCCCO`, “inactive”. As to `Cn1c(=O)c2c(ncn2C)n(C)c1=O`, the call was inactive.

In the case of `COc1ccc2sc(C(=O)Nc3nnn[nH]3)c(OC(C)C)c2c1`, the result was inactive.

For the molecule `CC(O)CN(CCN(CC(C)O)CC(C)O)CC(C)O` (stereo not given), the molecule was classed as inactive. With `O=C(O)c1cc(N=Nc2ccc(S(=O)(=O)Nc3ccccn3)cc2)ccc1O`, the outcome was inactive. For the molecule `CCOC(=O)c1ccc(C2CCC(NC[C@H](O)COc3ccc(O)c(NS(C)(=O)=O)c3)CC2)cc1` (stereo not given in full), the AC50 was 90.2 µM (active).

In the case of `CCCCCCCCO`, the call was inactive. On to `CC(C)(O)c1coc(S(=O)(=O)NC(=O)Nc2c3c(cc4c2CCC4)CCC3)c1`, for which the molecule was classed as inactive.
